# Screens (PubChem)
# Most compounds without a hit are left out; they make up all but 4.5% or so of the library.
# tim10-1 inh = inhibits growth of tim10-1 mutant yeast; 330,000 compounds, 2.2% hits; S. cerevisiae tim10-1 ts strain growth, BacTiter-Glo, 24 h; inhibition, % at 20 µM; AID 463190;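 active = inhibition of at least 40%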;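 note: mutant grown at 25 °C; 0% = DMSO wells with yeast and 100% = wells holding no yeast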
# NLRP3 yeast inh = inhibitors of NALP3 inflammasome in yeast | Yeast reconstituted NLRP3/ASC/caspase-1, beta-gal luminescence, 24 h | inhibition, % at 10 µM | 330,000 compounds, 0.39% hits;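 active = inhibition of 50% or more; inactive = inhibition below 50%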;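 note: plate controls were induced DMSO wells for no effect and uninduced yeast grown without galactose for full effect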
# PfHsp90 yeast 2 = growth inhibition of yeast expressing Plasmodium Hsp90 | S. cerevisiae expressing PfHsp90, BacTiter-Glo ATP, 48 h; yeast lacking PDR1 and PDR3 efflux regulators | inhibition, % at 9.4 µM | 310,000 compounds, 0.32% hits | AID 504621;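 active = every replicate shows inhibition above about 80%, whatever the replicate mean, limit read from the data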;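 note: 0% = DMSO neutral controls and 100% = 20 µM radicicol positive controls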
# SKKanGAS inh = blocks kanamycin growth of S. pyogenes SKKanGAS strain | 300,000 compounds, 1.3% hits | inhibition, % at 7.5 µM | BacTiter-Glo, 6 h;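 active = mean replicate score, as percent of positive control median, at least 50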;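 note: strain carries kanamycin resistance gene driven by streptokinase promoter and grows in 40 µg/ml kanamycin; loss of luminescence reflects streptokinase promoter inhibition or plain growth inhibition; 0% = median of DMSO wells and 100% = positive control at its reference dose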
# TIM10 inh = inhibits growth of TIM10 yeast strain; S. cerevisiae TIM10 strain growth, BacTiter-Glo luminescence, 24 h; inhibition, % at 10 µM; 330,000 compounds, 1.4% hits;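 active = inhibition of 40% or more at the single tested concentration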;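 note: wild-type TIM10 isogenic control strain grown at permissive 25 °C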
# tim23-1 inh = inhibits growth of tim23-1 mutant yeast; S. cerevisiae tim23-1 growth, BacTiter-Glo luminescence, 24 h; inhibition, % at 20 µM; 330,000 compounds, 1.3% hits; AID 463212;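 active = growth inhibition of the mutant yeast at or above 50%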;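 note: temperature-sensitive mutant grown at 25 °C; plate controls were DMSO-treated mutant yeast for no effect and medium wells lacking yeast for full effect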
# tim10-1 conf = confirmation of tim10-1 mutant yeast growth inhibitors | shares compounds with tim10-1 inh | inhibition, % at 20 µM | 7,400 compounds, 56% hits | S. cerevisiae tim10-1 ts strain growth, BacTiter-Glo, 24 h;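 active = inhibition of yeast growth at or above a set limit in either of two repeat tests at 20 µM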;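 note: tim10-1 mutant grown at permissive 25 °C to find synthetic lethal compounds; 0% = DMSO yeast wells and 100% = medium wells without yeast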
# An asterisk follows results filed as active; · = not tested or not shown.
SMILES,tim10-1 inh,NLRP3 yeast inh,PfHsp90 yeast 2,SKKanGAS inh,TIM10 inh,tim23-1 inh,tim10-1 conf
O=C(CCC(=O)c1cccs1)NCCc1ccc(F)cc1,15,11,·,-2,6,16,·
CCCc1cc(C(=O)NNC(=S)NCC)c2ccccc2n1,26,23,6,1,5,5,·
O=C(COc1ccc2ccc(=O)oc2c1)Nc1c(Cl)cccc1C(F)(F)F,14,11,-1,-2,12,18,·
COc1ccc(/C=N/N(Cc2ccccc2)c2ccccc2)cc1O,51*,-28,-37,7,39,30,-21
COc1ccc(CCNC(=S)N2CCN(S(=O)(=O)c3ccc(C)cc3)CC2)cc1,4,23,-8,-1,-4,21,·
O=c1c(-c2nnc(SCc3ccc(Cl)cc3)o2)cccn1Cc1ccccc1,46*,16,·,-1,14,38,19
CCCc1cc(-c2n[nH]c(=S)n2C(C)c2ccccc2)cs1 (centres undefined),48*,11,-114,9,14,45,19
O=C(NCc1ccccc1)/C(=C/c1ccc([N+](=O)[O-])cc1)NC(=O)c1ccco1,-12,2,-3,15,-5,3,·
CC(=O)Nc1ccc2nc(NC(=O)c3ccc([N+](=O)[O-])s3)sc2c1,18,18,·,22,-20,2,·
COc1ccc(S(=O)(=O)N2CCOC23CCN(S(=O)(=O)c2ccc(F)cc2)CC3)cc1,47*,24,-16,-7,19,45,31
COc1ccc(C)cc1NC(=S)NNC(=O)c1ccccc1Cl,44*,6,12,·,29,23,48*
COc1ccc(-n2ncc3c(=O)n(CC(=O)NC(C)C)cnc32)cc1,-2,9,9,-8,-13,9,·
COc1ccc2oc(C(=O)OCC(=O)NCc3ccco3)c(C)c2c1,-13,22,·,1,-15,-1,·
CCCN(CCC)S(=O)(=O)c1cc(Br)cc2c1N(C(=O)CC)CC2,46*,-1,·,-6,27,39,34*
Cc1ccc(C)c2c1[nH]c1ccccc12,41*,29,2,5,31,25,38*
c1ccc(C2=NNC(c3ccccn3)=NN2)nc1,32,19,6,4,30,26,·
COc1cc(SC)ccc1C(=O)NNC(=O)c1cc(C)oc1C,53*,34,46,45,23,44,26
COc1ccc(CCNc2oc(COc3ccccc3)nc2C#N)cc1,47*,18,18,4,5,19,43*
COc1ccc(OC)c(-c2cc(C3CCN(c4cc(Cl)nc(N)n4)CC3)[nH]n2)c1,25,7,-28,24,30,26,·
O=C(OCC(=O)N1CCN(c2ccccc2)CC1)c1cc(Cl)ccc1[N+](=O)[O-],24,25,26,-3,7,36,·
FC(F)(F)c1nnc(-c2ccccc2)nc1Oc1ccc(Cl)cc1Cl,51*,9,-4,-4,12,44,47*
COc1ccccc1N1CCN(C(=O)c2ccc(-c3ccccc3)cc2)CC1,41*,12,-12,8,28,31,27
CSC1=NSC2=NC(=O)/C(=C/c3coc4ccccc4c3=O)C(=N)N12,·,·,-20,·,·,·,·
COc1ccc(C(=O)OCn2nnc3ccccc3c2=O)cc1OC,-23,30,2,-7,-4,-14,·
CCn1c(=O)c(CCC(=O)NCC2CCCO2)c(C)c2c(C)nn(-c3ccc(C)cc3)c21 (centres undefined),41*,18,10,-16,3,10,-7
N/C(=N\OC(=O)Cc1ccc([N+](=O)[O-])cc1)c1ccc([N+](=O)[O-])cc1,7,19,2,-1,11,28,·
